Experimental findings from PubChem BioAssay AID2577 (National Center for Advancing Translational Sciences (NCATS), 2010) are described below.

A number with no mark means an inactive call. Calls follow the shape of the dose curve; as a rule, active = well fitted curve in the direction sought with a large enough effect; inactive = no such curve, though single readings can be large or run the other way.

This experiment deals with Lysosomal alpha-glucosidase (Homo sapiens) (UniProt P10253). Nature of the experiment: qHTS Assay for Inhibitors and Activators of N370S glucocerebrosidase as a Potential Chaperone Treatment of Gaucher Disease: Alpha-Glucosidase Counterscreen. The settings on record: purified human alpha-glucosidase, 4MU-alpha-glucoside fluorescence. The source says:
NIH Chemical Genomics Center [NCGC] NIH Molecular Libraries Probe Production Centers Network [MLPCN] MLPCN Grant: MH086442-01 Assay Submitter (PI): Wei Zheng Glucocerebrosidase (GC) catalyzes the hydrolysis of beta-glucocerebroside to glucose and ceramide in lysosomes. Mutations in the glucocerebrosidase gene result in Gaucher disease, an autosomal recessive lysosomal storage disorder. Many of the mutations encountered in patients with Gaucher disease are missense alterations that may cause misfolding, decreased stability and/or mistrafficking of this lysosomal protein. […] These inhibitors include iminosugar analogs and three non-iminosugar inhibitors identified from a previous HTS of 62,000 compounds with the wild type recombinant enzyme. However, the enhancement of enzyme activity by the chaperone action of an enzyme inhibitor must be balanced against the direct inhibition of the enzyme. An enzyme activator could also function as a chaperone by binding to the enzyme and helping to correct its misfolding and mistrafficking. While activators for GC have not yet been identified, they may have better therapeutic potential than inhibitors. Therefore the discovery and development of chemical activators may provide a new strategy for the chaperone therapy. To characterize compound selectivity, selected hits from the primary screen were screened against purified alpha-glucosidase, a related sugar hydrolase. Alpha-glucosidase is responsible for hydrolysis of terminal, non-reducing 1,4-linked alpha-D-glucose residues with release of alpha-D-glucose.
NCGC Assay Protocol Summary: This is a fluorogenic enzyme assay with 4-methylumbelliferyl-alpha-D-[…] as the substrate and human alpha-glucosidase as the enzyme preparation. Upon the hydrolysis of this fluorogenic substrate, the resulting product, 1. 4-methyllumbelliferone, can be excited at 365 nm and emits at 440 nm which can be detected by a standard fluorescence plate reader. Data were normalized to the controls for basal activity (without enzyme) and 100% activity (with enzyme). The AC50 values were determined from concentration-response data modeled with the standard Hill equation. Assay buffer: 50 mM citric acid (titrated with potassium phosphate to pH 5.0), 0.005% Tween-20, pH 5.0. (pH 5.0 is an optimal condition for this enzyme assay) 1536-well assay protocol for the human alpha-glucosidase: (1) Add 2 ul/well of enzyme (4 nM final) (2) Add 23 nL compounds in DMSO solution. The final titration was 0.7 nM to 77 uM. (3) Add 1 ul of substrate (400 uM final) (4) Incubate at room temperature for 20 min. (5) Add 2 ul stop solution (1M NaOH and 1M Glycine mixture, pH 10) (6) Detect the assay plate in a ViewLux plate reader (PerkinElmer) with Ex=365 nm and Em=440nm. Keywords: Alpha-glucosidase, Pompe Disease, pharmacological chaperone, chaperone therapy, high throughput screening, alpha-glucosidase inhibitor, MLSMR, MLSCN, NIH Roadmap, qHTS and NCGC
For orientation: qHTS replaces the single test concentration by a dilution series.
Consider `N#Cc1ccc(S(=O)(=O)N2CCN(c3nc(-c4cccs4)nc4ccccc34)CC2)cc1`, for which the max response was -5.53%.

As for `O=S(=O)(c1ccc2c(c1)CCCC2)N1CCN(c2nc(-c3ccccc3)nc3ccccc23)CC1`, the max response is -8.51%. Take `O=S(=O)(c1cccc(C(F)(F)F)c1)N1CCN(c2nc(-c3cccs3)nc3ccccc23)CC1`: the max response is -4.78%. Consider `O=S(=O)(c1ccc2c(c1)OCCO2)N1CCN(c2nc(-c3cccs3)nc3ccccc23)CC1`, for which the max response was -3.67%. `CC(C)(C)c1ccc(S(=O)(=O)N2CCN(c3nc(-c4cccs4)nc4ccccc34)CC2)cc1`: the max response is -6.75%. As to `O=S(=O)(c1cccc(C(F)(F)F)c1)N1CCN(c2nc(-c3cccs3)nc3cc(Cl)ccc23)CC1`, the max response is -7.27%. Next, `O=S(=O)(c1ccccc1C(F)(F)F)N1CCN(c2nc(-c3ccccc3)nc3ccccc23)CC1`: -7.6%.

As to `COc1ccc(-c2nc(N3CCN(S(=O)(=O)c4ccccc4)CC3)c3ccccc3n2)cc1`, the max response is -7.46%. The same measure for `CC(=O)c1ccc(S(=O)(=O)N2CCN(c3nc(-c4ccccc4)nc4ccccc34)CC2)cc1`: -3.56%; for `COc1ccc(S(=O)(=O)N2CCN(c3nc(-c4cccs4)nc4ccccc34)CC2)cc1`: -3.66%; for `O=S(=O)(c1ccc(F)cc1)N1CCN(c2nc(-c3ccccc3)nc3cc(Cl)ccc23)CC1`: -12.7%. Take `O=S(=O)(c1ccc(F)cc1)N1CCN(c2nc(-c3ccc(F)cc3)nc3cc(Cl)ccc23)CC1`: the max response is -3.75%. `O=S(=O)(c1ccccc1)N1CCN(c2nc(-c3cccs3)nc3ccccc23)CC1`: the max response is -12.9%.

Take `O=S(=O)(c1ccc(F)cc1)N1CCN(c2nc(-c3cccs3)nc3ccccc23)CC1`: the max response is -15.5%.

As for `N#Cc1ccccc1S(=O)(=O)N1CCN(c2nc(-c3cccs3)nc3ccccc23)CC1`, the max response was -5.04%. Consider `O=S(=O)(c1ccc(Cl)cc1)N1CCN(c2nc(-c3ccc(F)cc3)nc3cc(Cl)ccc23)CC1`, for which the max response was -5.47%. `O=S(=O)(c1ccccc1F)N1CCN(c2nc(-c3cccs3)nc3ccccc23)CC1`: the max response was -14.1%. Consider `Cc1ccc(-c2nc(N3CCN(S(=O)(=O)c4ccc(F)cc4)CC3)c3ccc(Cl)cc3n2)cc1`, for which the max response is -14.5%.

Consider `O=S(=O)(c1ccc(F)cc1)N1CCN(c2nc(-c3cccc(Br)c3)nc3ccccc23)CC1`, for which the max response is -5.01%. For `O=S(=O)(c1ccc(F)cc1)N1CCN(c2nc(-c3ccccc3)nc3ccccc23)CC1`, the max response is -3.53%. In the case of `N#Cc1ccc(S(=O)(=O)N2CCN(c3nc(-c4ccccc4)nc4ccccc34)CC2)cc1`, the max response is -5.2%. The same measure for `O=[N+]([O-])c1cccc(S(=O)(=O)N2CCN(c3nc(-c4ccccc4)nc4ccccc34)CC2)c1`: -5.2%; for `NS(=O)(=O)c1ccc(S(=O)(=O)N2CCN(c3nc(-c4cccs4)nc4ccccc34)CC2)cc1`: -10.5%; for `O=S(=O)(c1ccccc1Cl)N1CCN(c2nc(-c3ccccc3)nc3ccccc23)CC1`: -4.34%.

Take `O=S(=O)(c1ccc2ccccc2c1)N1CCN(c2nc(-c3ccccc3)nc3ccccc23)CC1`: the max response was -4.15%.

As to `CCOc1ccc(S(=O)(=O)N2CCN(c3nc(-c4ccccc4)nc4ccccc34)CC2)cc1OCC`, the max response was -7.31%. As to `Cc1ccc(S(=O)(=O)N2CCN(c3nc(-c4ccccc4)nc4ccccc34)CC2)cc1`, the max response is -13.1%. Regarding `O=S(=O)(c1ccc(Cl)cc1)N1CCN(c2nc(-c3ccc(Cl)cc3)nc3ccccc23)CC1`, the max response is 1.68%. `O=S(=O)(c1ccc2c(c1)CCCC2)N1CCN(c2nc(-c3cccs3)nc3ccccc23)CC1`: the max response was -7.5%. Next, `Cc1ccc(S(=O)(=O)N2CCN(c3nc(-c4ccc(F)cc4)nc4cc(Cl)ccc34)CC2)cc1`: -4.96%; `O=S(=O)(c1ccc(F)cc1)N1CCN(c2nc(-c3cccs3)nc3cc(Cl)ccc23)CC1`: -15.8%; `O=S(=O)(c1ccccc1C(F)(F)F)N1CCN(c2nc(-c3cccs3)nc3ccccc23)CC1`: -3.11%. For `COc1ccc(S(=O)(=O)N2CCN(c3nc(-c4ccccc4)nc4ccccc34)CC2)cc1`, the max response is -14.8%. For the molecule `COc1ccc(-c2nc(N3CCN(S(=O)(=O)c4ccc(C)cc4)CC3)c3ccccc3n2)cc1`, the max response is -0.975%.

In the case of `O=S(=O)(c1ccc(OC(F)(F)F)cc1)N1CCN(c2nc(-c3ccccc3)nc3ccccc23)CC1`, the max response is -5.72%. Consider `NS(=O)(=O)c1ccc(S(=O)(=O)N2CCN(c3nc(-c4ccccc4)nc4ccccc34)CC2)cc1`, for which the max response was -7.36%.

Turning to `O=S(=O)(c1ccccc1)N1CCN(c2nc(-c3ccc(F)cc3)nc3cc(Cl)ccc23)CC1`, the max response was -8.72%. As to `O=[N+]([O-])c1ccc(S(=O)(=O)N2CCN(c3nc(-c4ccccc4)nc4ccccc34)CC2)cc1`, the max response was -3.59%.

As for `O=[N+]([O-])c1cccc(S(=O)(=O)N2CCN(c3nc(-c4cccs4)nc4ccccc34)CC2)c1`, the max response was -3.53%.

Take `Cc1ccc(S(=O)(=O)N2CCN(c3nc(-c4cccs4)nc4ccccc34)CC2)cc1`: the max response was -8.42%.
